Assay outcomes from PubChem BioAssay.
Rows were chosen to be rich in hits. Some 11% of all compounds tested hit in one or more screens of this group.
JMJD2A Tudor inh: blocks the human JMJD2A Tudor domain. O75164. AlphaScreen JMJD2A-Tudor / H3K4me3 peptide binding. Potency, µM (top dose mostly 114 µM), hits mostly inhibitors. actives 4.4% (n = 390,000). AID 504339; note: nearly all actives have a fitted effect of over 50% in size
HP1b chromo inh: inhibitors of HP1-beta chromodomain binding to methylated histone tails. Potency, µM (titrated, usually from 114 µM), actives largely listed as inhibitors. AlphaScreen HP1-beta / biotin-H3K9me3 peptide binding. AID 540317. actives 0.56% (n = 390,000); note: nearly all actives have a fitted effect of over 70% in size
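AlphaScreen: HP1-beta (50 nM) preformed 30 min with biotin-H3(1-18)K9me3 peptide (50 nM) in PBS pH 7.4, 0.01% Tween-20. Compound added for 30 min at RT, then streptavidin donor/nickel chelate acceptor beads (10 ug/mL) for 30 min.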
L3MBTL1 block: inhibitors of human L3MBTL1; AlphaScreen L3MBTL1–H3K9me1 peptide binding; Potency, µM (highest dose often 57.1 µM), actives largely listed as inhibitors; Q9Y468; actives 0.66% (n = 230,000); note: nearly all actives have a fitted effect of over 60% in size
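First, the protein-peptide complex forms for 30 min at room temperature (L3MBTL1 50 nM, biotinylated H3K9me1 peptide 75 nM). Next, compounds are pin-transferred and incubated 30 min. Finally, AlphaScreen beads are added and read after 30 min.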
G9a inh: blocks human histone lysine methyltransferase G9a; Potency, µM (highest dose often 102 µM), usual class: inhibitors; G9a H3K9 monomethylation, AlphaScreen, 2 h; actives 8.8% (n = 350,000); note: nearly all actives have a fitted effect of over 75% in size
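Signal arises when biotinylated H3K9 peptide, once monomethylated, bridges streptavidin donor and antibody-captured acceptor beads. Enzyme at 20 nM was preincubated 15 min with test compounds; peptide 500 nM and SAM 20 uM then reacted for 2 h.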
BAZ2B inh: blocks human BAZ2B. Q9UIF8. AID 504333. actives 4.4% (n = 360,000). Potency, µM (series often up to 114 µM), hits mostly inhibitors. AlphaScreen BAZ2B-H3K14Ac peptide displacement; note: nearly all actives have a fitted effect of over 60% in size
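AlphaScreen luminescence quantifies BAZ2B engagement of H3K14Ac peptide; the protein and biotinylated peptide are both at 50 nM final, buffer PBS pH 7.4 with 0.01% Tween-20, all steps at room temperature.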
Hits are given with their value; i = inactive; ? = inconclusive; nt = no result shown; [ ] = dose if it differs, or a comment. Calls come from the whole dose curve; as a rule, active = well fitted inhibition curve with a large enough effect; inconclusive = small, poorly fitted or top-dose-only effect; inactive = no such curve, though single readings can be large or run the other way.

SMILES	JMJD2A Tudor inh	HP1b chromo inh	L3MBTL1 block	G9a inh	BAZ2B inh
C/C(=N\NC(=O)c1ccc(NS(=O)(=O)c2cccs2)cc1)c1ccc(O)cc1O	i	i	i	nt	10µM
COc1ccc(Nc2nc(NC(C)(C)C)nc(N3CCCC3)n2)c(OC)c1	28µM	?	nt	40µM	35µM
OC(CC#CCN1CCCCC1)(c1ccccc1)c1ccccc1	i	i	i	i	i
COc1cccc(C2CC(=O)Nc3c2c(=O)n(C)c2nc4ccccc4n32)c1 (stereo not given)	i	i	nt	i	i
CN(Cc1ccc(F)cc1)S(=O)(=O)c1nnc(NC(=O)c2ccc(F)cc2)s1	i	i	nt	i	i
C[C@H](NC(=O)OCc1ccccc1)c1nnc([C@H](Cc2ccccc2)NC(=O)OC(C)(C)C)o1	i	i	nt	i	i
COC(=O)/C=C1/S/C(=N/NC(=O)c2ccccc2OC)NC1=O	i	i	nt	7.9µM	i
C=CCOc1ccc(C2c3c(oc4ccccc4c3=O)C(=O)N2CCCN2CCOCC2)cc1 (stereo not given)	i	i	i	50.1µM	i
COc1cc(Cl)c(C)cc1NC(=O)CCc1c(C)nc2cc(-c3cccc(F)c3)nn2c1C	i	i	nt	i	i
CCCN(CCC)S(=O)(=O)c1ccc2c(c1)N(CC(=O)NC(C)c1ccccc1)C(=O)CS2 (stereo not given)	i	i	nt	i	i
O=[N+]([O-])c1ccc(Cl)cc1NCC1CCCO1 (stereo not given)	i	i	nt	?	i
COc1ccc(C)cc1NC(=O)c1ccc2c(c1)N(Cc1cccc(Cl)c1)C(=O)c1ccccc1S2=O (stereo not given)	?	i	nt	i	i
CC1=CC(C#N)(C#N)C(C#N)(C#N)C(c2ccccc2)N1 (stereo not given)	nt	nt	?	?	35.5µM
Cc1ccc2[nH]c(=O)c(C(c3nnnn3CC3CCCO3)N3CCc4ccccc4C3)cc2c1 (stereo not given)	i	i	nt	2µM	?
CN(C)c1ccc(CN(Cc2ccco2)C(=O)c2ccc(F)cc2)cc1	44.7µM	?	nt	12.6µM	35.5µM
CCN(CC)C(=O)c1[nH]cnc1C(=O)Nc1ccc(OC)cc1	i	i	nt	i	i
COC(=O)c1ccc(Cn2nc(C(F)(F)F)cc2C)cc1	i	i	i	i	i
OCCN(Cc1ccccc1)Cc1ccc(C(F)(F)F)cc1	7.9µM	16µM	nt	28µM	?
Cc1ccc(N2NC(=O)/C(=C/c3ccc(-c4ccc(Cl)c(C(=O)O)c4)o3)C2=O)cc1C	i	i	i	?	?
CCn1ncc(N2CCOCC2)c(Cl)c1=O	i	i	nt	i	i
Cc1cc(C)c(C)c(OCC(O)CN2CCN(c3ccccn3)CC2)c1 (stereo not given)	i	i	nt	79µM	?
CS(=O)(=O)c1ccc2nc(NC(=O)C3CC(=O)N(c4ccc(F)cc4)C3)sc2c1 (stereo not given)	i	i	nt	?	i
COc1ccc(/C=C/C(=O)O)cc1Cl	i	i	i	i	i
CCCN(CC1CC1)C(=S)NC(=O)c1ccc(S(=O)(=O)N2CCOCC2)cc1	i	i	i	28.2µM	nt
CCN1CCN(C(=O)c2ccccc2NC(=O)c2ccc(Cl)cc2)CC1	i	i	nt	45µM	i
SMILES	JMJD2A Tudor inh	HP1b chromo inh	L3MBTL1 block	G9a inh	BAZ2B inh
Cc1[nH]c2ccccc2c1C(=O)CSc1nc2cc(S(=O)(=O)N3CCCCC3)ccc2o1	i	i	i	i	i
CCc1nn(CC(=O)NCCCOC)c(=O)c2cc3occc3n12	i	i	nt	i	i
CC1=C(C(=O)OCc2ccccc2)C(c2ccccc2[N+](=O)[O-])NC(=O)N1C (stereo not given)	i	i	nt	39.8µM	i
Fc1ccc(C(c2nnnn2C2CCCC2)N2CCN(Cc3ccncc3)CC2)cc1 (stereo not given)	i	i	i	?	i
O=C(c1ccccc1)N1CCCOC1c1ccccc1 (stereo not given)	i	i	i	25µM	nt
O=C1CN(Cc2ccccc2)C(=NCc2ccco2)S1	79µM	i	i	i	?
CN(C)c1oc(-c2ccccc2Cl)nc1P(=O)(c1ccccc1)c1ccccc1	56.2µM	i	nt	?	?
O=C(CCn1cncn1)N1CCN(S(=O)(=O)c2ccc(Cl)cc2)CC1	i	i	nt	i	i
CCc1ccc2c(CN3CCC(C(=O)OC)CC3)cc(=O)oc2c1	i	i	nt	50.1µM	i
CC(=O)Nc1ccc(S(=O)(=O)Nc2cccn(Cc3ccc(C)cc3)c2=O)cc1	i	i	i	i	i
COc1ccc(CCNC(=O)CSC(=O)c2ccccc2)cc1OC	i	i	i	18µM	i
